# Reference: PubChem BioAssay AID488908 (National Center for Advancing Translational Sciences (NCATS), 2010)
# Records with an inconclusive call do not appear. The source made the active and inactive calls. The call rests on the fitted dose curve; in most records, active means well fitted inhibition curve with a large enough effect; inconclusive means small, poorly fitted or top-dose-only effect; inactive means flat fitted curve, though single readings scatter.
# Assay: Secondary Assay for lipid storage modulators: Cytotoxcity for probe SAR
# Conditions: Drosophila S3 cells viability, CellTiter-Glo luminescence, 24 h, with oleic acid added (1 µL, 400 µM); series mostly up to 46.1 µM; activity change, negative = cytotoxicity: at the top concentration
# Summary of the method: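 CellTiter-Glo luminescence read after 24 h at 24 degrees C; embryonic Drosophila S3 cells (5,000/well) were co-treated with oleic acid (400 uM stock) and a range of compound concentrations.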
SMILES,"activity change, negative = cytotoxicity",Potency
CCOc1ccc(CCNC(=O)c2cccc(C(=O)c3ccccc3)c2)cc1OCC,-21.3% (inactive),
COc1ccc(Cl)cc1NC(=S)N1CCN(c2ccccc2F)CC1,-6.35% (inactive),
CCOc1ccc(CCNC(=O)C2(c3ccccc3)CC2)cc1OCC,-7.24% (inactive),
O=C(NC1CCCc2c1cnn2-c1ccc(F)cc1F)c1cnon1 (centres undefined),-12.7% (inactive),
O=C(NCCc1ccc(O)c(O)c1)c1cc2sccc2n1Cc1ccccc1,-15% (inactive),
COc1ccc(CCNC(=O)c2cc3sc(C)cc3n2C)cc1OC,-27.1% (inactive),
COc1cc(NC(=S)N2CCN(c3ccccn3)CC2)c(OC)cc1Cl,-8.95% (inactive),
CCOC(=O)C1CCN(C(=O)C2(NC(=O)NCc3ccccc3)CCCCC2)CC1,-15.6% (inactive),
O=C(NC1CCCCC1)NC1(C(=O)N2CCCC2)CCCCC1,-9.55% (inactive),
CC1=C(C(=O)NC2CCCc3c2cnn3-c2ccc(F)cc2F)OCCO1 (centres undefined),,0.996 µM (active)
CCOc1ccc(CCNC(=O)Cc2ccccc2)cc1OCC,-6.12% (inactive),
CCOC(=O)C1CCN(C(=O)C(C)(C)NC(=O)Nc2ccccc2Cl)CC1,-7.62% (inactive),
O=C(NC1CCCc2c1cnn2-c1ccc(F)cc1F)c1cccc(=O)[nH]1 (centres undefined),,2.81 µM (active)
CN(C)CC(=O)NC1CCCc2c1cnn2-c1ccc(F)cc1F (centres undefined),-8.45% (inactive),
O=C(Nc1cccc2c1cnn2-c1ccc(F)cc1)c1ccccn1,,0.888 µM (active)
CCOc1ccc(CCNC(C)=O)cc1OCC,-2.17% (inactive),
Cc1cc(NC(=O)Nc2ccc(N(C)C)cc2)c2cc(F)cc(F)c2n1,,12.5 µM (active)
COc1cc(Nc2ncc(F)c(Nc3ccc4c(n3)NC(=O)C(C)(C)O4)n2)cc(OC)c1OC,-16.2% (inactive),
CCOC(=O)C1CCN(C(=O)C2(NC(=O)Nc3ccc(F)cc3F)CCCCC2)CC1,-18.3% (inactive),
O=C(NCCc1ccc(O)c(O)c1)c1cc2sccc2[nH]1,0.525% (inactive),
CCOc1ccc(CCNC(=O)c2cnon2)cc1OCC,2.21% (inactive),
CCOC(=O)C1CCN(C(=O)C2(NC(=O)Nc3ccccc3Cl)CCCCC2)CC1,-10.2% (inactive),
O=C(NC1CCCc2c1cnn2-c1ccc(F)cc1F)c1ccc(F)cc1 (centres undefined),,14.1 µM (active)
COc1ccc(-c2csc(NC(=O)CSc3nnc(NC4CC4)s3)n2)cc1OC,-10.9% (inactive),
COc1ccc(-c2csc(NC(=O)CSc3nnc(Nc4ccccc4)s3)n2)cc1,-28.8% (inactive),
O=C(NC1CCCc2c1cnn2-c1ccc(F)cc1F)c1ccsc1 (centres undefined),,3.97 µM (active)
Cc1ccc(C)c(-c2csc(NC(=O)CSc3nnc(Nc4ccc(OC(F)(F)F)cc4)s3)n2)c1,-11.8% (inactive),
CCCn1c(-c2ccc(OC)cc2)cnc1SCC(=O)Nc1nc(C)c(C)s1,-22% (inactive),
CN(C)Cc1ccc(-c2nc3cccc4c3n2CCNC4=O)cc1,-2.69% (inactive),
